The values below come from PubChem BioAssay (Tox21).

SMILES strings stand for the structures. Records with an inconclusive call do not appear. Unmarked numbers belong to inactive results. Calls of active or inactive are those of the source. Unless noted, calls follow the shape of the dose curve; as a rule, active = well fitted curve in the direction sought with a large enough effect in the repeat runs; inconclusive = weak or mixed curves; inactive = no such curve, though single readings can be large; an effect the other way counts as inactive or inconclusive.

Experiment [1] is described as follows: qHTS assay to identify small molecule antagonists of the retinoid acid receptor (RAR) signaling pathway - cell viability counter screen (AID 1159551). Also: nearly all actives have a fitted effect of over 35% in size. Also: potency is read from the fitted curve at half-maximal effect. In short, it runs like this:
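Luminescent ATP quantitation (CellTiter-Glo) gave cell viability in C3RL4 cells exposed to test chemicals for 6 h at 37 C alongside 1 uM final retinol.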

Experiment [2] can be described thus: qHTS assay to identify small molecule antagonists of the retinoic acid receptor (RAR) signaling pathway (AID 1159552; also: nearly all actives have a fitted effect of over 50% in size; also: potency is read from the fitted curve at half-maximal effect). In short, it runs like this:
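Antagonism of retinol-induced RARE reporter activity was measured in C3RL4 cells. Exposure to compounds and 1 uM final retinol lasted 6 hr at 37 C, with luminescence as endpoint.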

A short description of experiment [3]: qHTS assay to identify small molecule antagonists of the estrogen related receptor (ERR) signaling pathway from Tox21 library - cell viability counter screen (AID 1224834). Also: nearly all actives have a fitted effect of over 30% in size. Also: potency is read from the fitted curve at half-maximal effect. In short, it runs like this: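 Fluorescence from CellTiter-Fluor gives the viability read-out, taken 30 min after reagent addition. Before that, ERR cells seeded 6 h earlier were incubated with compounds for 17.5 h at 37 C.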

Experiment [4] is described as follows: qHTS assay to identify small molecule agonists of the constitutive androstane receptor (CAR) signaling pathway - cell viability counter screen (AID 1224836). Also: nearly all actives have a fitted effect of over 45% in size. Also: potency is read from the fitted curve at half-maximal effect. In short, it runs like this:
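Double-stable HepG2 hepatoma cells (hCAR plus CYP2B6-2.2kb) are treated for 23 h at 37 C with test compounds in 15-point concentration series. PK11195 at 0.75 uM final is co-added. Cell viability is quantified by CellTiter-Fluor.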

Experiment [5] in a line: qHTS assay to identify small molecule antagonists of the constitutive androstane receptor (CAR) signaling pathway - cell viability counter screen (AID 1224837). Also: nearly all actives have a fitted effect of over 45% in size. Also: potency is read from the fitted curve at half-maximal effect. In short, it runs like this:
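HepG2-CYP2B6-hCAR cells, 2500/well, 4 hr pre-incubation; compound titration, 15 conc.; CITCO 50 nM final; 23 hr, 37 C/5% CO2; CellTiter-Fluor, fluorescence intensity.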

Experiment [6] concerns the target Nuclear receptor subfamily 1 group I member 3 (Homo sapiens) (UniProt Q14994). In words: qHTS assay to identify small molecule antagonists of the constitutive androstane receptor (CAR) signaling pathway (AID 1224838).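 Also: HepG2 cells stably expressing hCAR with CYP2B6 luciferase reporter stimulated by CITCO; nearly all actives have a fitted effect of over 40% in size.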 Also: potency is read from the fitted curve at half-maximal effect. In short, it runs like this: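 HepG2-CYP2B6-hCAR cells; 4 h pre-incubation; cpd (15 conc) + CITCO 50 nM final; 24 h, 37 C/5% CO2; ONE-Glo, luminescence.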

Experiment [7] has the same target. In words: qHTS assay to identify small molecule agonists of the constitutive androstane receptor (CAR) signaling pathway (AID 1224839). Also: nearly all actives have a fitted effect of over 15% in size. Also: potency is read from the fitted curve at half-maximal effect. In short, it runs like this: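 Readout: firefly luciferase luminescence via ONE-Glo. System: HepG2 double-stable for hCAR and CYP2B6-2.2kb. Conditions: 15-point compound titration, PK11195 at 0.75 uM final, 24 h incubation.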
Experiment [8] in a line: qHTS assay to identify small molecule antagonists of the estrogen related receptor signaling pathway with the pleiotropic PPARgamma coactivator (PGC) from Tox21 10K library - cell viability counter screen (AID 1224840; active = well fitted cell-killing curve with a large enough effect in the repeat runs, not every such curve was filed as active; also: nearly all actives have a fitted effect of over 40% in size; also: potency is read from the fitted curve at half-maximal effect). In short, it runs like this:
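PGC/ERR cells, 2,000/well; 6 h pre-incubation 37 C/5% CO2; cpd in DMSO via pin tool; 17.5 h 37 C; CellTiter-Fluor, 30 min; fluorescence.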

Experiment [9] is described as follows: qHTS assay to identify small molecule antagonists of the estrogen related receptor signaling pathway with the pleiotropic PPARgamma coactivator (PGC) from Tox21 10K library (AID 1224841; call rule not given here; also: potency is read from the fitted curve at half-maximal effect; actives are mostly falling curves and most rising ones were filed inactive; nearly all actives have a fitted effect of over 50% in size). In short, it runs like this: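 PGC/ERR cell line, 2,000 cells/well; 6 h pre-incubation 37 C/5% CO2; compounds (DMSO) pinned in; 18 h, 37 C; One-Glo, 30 min RT; luminescence.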

The nature of experiment [10]: qHTS assay to identify small molecule agonists of the estrogen related receptor signaling pathway with the pleiotropic PPARgamma coactivator (PGC) from Tox21 10K library (AID 1224842). Also: nearly all actives have a fitted effect of over 15% in size. In short, it runs like this: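 PGC/ERR reporter cells (NTP line) were seeded 2,000 per well, rested 6 h at 37 C/5% CO2, then pin-dosed with compounds in DMSO for 18 h at 37 C; luciferase read by One-Glo luminescence after 30 min at room temperature.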

Experiment [11] has as its target Thyrotropin receptor (Homo sapiens) (UniProt P16473). Put plainly: qHTS assay to identify small molecule agonists of the thyroid stimulating hormone receptor (TSHR) signaling pathway (AID 1224843; calls by dose curve; also: nearly all actives have a fitted effect of over 45% in size; also: potency is read from the fitted curve at half-maximal effect). In short, it runs like this: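 Cell line HEK293 with TSHR; density 800/well. Exposure 30 min RT. Readout HTRF cAMP (cAMP-d2/anti-cAMP-cryptate), 1 h RT before reading.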

The nature of experiment [12]: qHTS assay to identify small molecule agonists of the hypoxia (HIF-1) signaling pathway - cell viability counter screen (AID 1224844; calls by dose curve; also: nearly all actives have a fitted effect of over 50% in size; also: potency is read from the fitted curve at half-maximal effect). In short, it runs like this:
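ME-180 HRE-bla cells, 2,000/well, 0.5% dialyzed FBS; 5 hr settle, 17 hr compound at 37C/5% CO2; CCF4-AM reporter read first, then CellTiter-Glo luminescence after 30 min RT.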

Experiment [13] concerns the target Luciferin 4-monooxygenase (Photinus pyralis) (UniProt P08659). Put plainly: qHTS assay to identify small molecule inhibitors of firefly luciferase (AID 1224835). Also: nearly all actives have a fitted effect of over 25% in size. Also: potency is read from the fitted curve at half-maximal effect. In short, it runs like this:
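Quantitative HTS format; KM concentrations of both substrates. Purified P. pyralis FLuc activity quantified from luminescence images.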

A short description of experiment [14]: qHTS assay to identify small molecule agonists of the retinoic acid receptor (RAR) signaling pathway (AID 1159553). In short, it runs like this: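 Luminescence from a RARE-driven luciferase reporter in C3RL4 cells served as the read-out, measured after 30 min with detection reagent at room temperature. Compounds in DMSO were applied for 6 hr at 37 C following overnight seeding.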

Experiment [15] can be described thus: qHTS assay to identify small molecule antagonists of the estrogen related receptor (ERR) signaling pathway - cell viability counter screen (AID 1224818).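 Also: series mostly up to about 46 µM; viability measured after 17.5 h of compound exposure.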 In short, it runs like this: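 Multiplexed counter screen to separate cytotoxic compounds from true ERR modulators. ERR cells received DMSO-dissolved compounds after a 6 h pre-incubation, were exposed 17.5 h at 37 C, then assayed with CellTiter-Fluor fluorescence.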

Experiment [16] in a line: qHTS assay to identify small molecule agonists of the estrogen related receptor (ERR) signaling pathway (AID 1224820). In short, it runs like this: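 Cells: ERR line from NTP, 2,000/well. Pre-incubation 6 h, 37 C/5% CO2. Compound (DMSO) pin transfer, 18 h 37 C. One-Glo, 30 min RT, luminescence.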
For experiment [17], the system named is estrogen-related receptor alpha (ERRalpha) with PGC-1alpha coactivator, human. In words: qHTS assay to identify small molecule antagonists of the estrogen related receptor signaling pathway with the pleiotropic PPARgamma coactivator (PGC) (AID 1224821; calls by dose curve;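 also: series mostly up to about 46 µM; lower luminescence signal means antagonism of PGC/ERR signalling; nearly all actives have a fitted effect of over 50% in size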). In short, it runs like this:
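Luminescent read-out (One-Glo, 30 min at room temperature) following 18 h treatment of PGC/ERR cells at 37 C with compounds delivered in DMSO. Cells had settled 6 h at 37 C/5% CO2 before dosing.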

The nature of experiment [18]: qHTS assay to identify small molecule antagonists of the estrogen related receptor signaling pathway with the pleiotropic PPARgamma coactivator (PGC) cell viability counter screen (AID 1224822; also: series mostly up to about 46 µM). In short, it runs like this:
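Cells: PGC/ERR, 2,000/well, 1536-well format. Pre-incubation 6 h, 37 C/5% CO2. Compound exposure 17.5 h, 37 C. Detection: CellTiter-Fluor, 30 min, fluorescence.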

The nature of experiment [19]: qHTS assay to identify small molecule agonists of the estrogen related receptor signaling pathway with the pleiotropic PPARgamma coactivator (PGC) (AID 1224823). In short, it runs like this:
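Steps: plate PGC/ERR cells at 2,000 cells/well; incubate 6 h, 37 C/5% CO2; pin-transfer compounds (DMSO); incubate 18 h, 37 C; add One-Glo; 30 min RT; read luminescence.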

Sequence of Thyrotropin receptor (Homo sapiens) (P16473 whole entry, looked up): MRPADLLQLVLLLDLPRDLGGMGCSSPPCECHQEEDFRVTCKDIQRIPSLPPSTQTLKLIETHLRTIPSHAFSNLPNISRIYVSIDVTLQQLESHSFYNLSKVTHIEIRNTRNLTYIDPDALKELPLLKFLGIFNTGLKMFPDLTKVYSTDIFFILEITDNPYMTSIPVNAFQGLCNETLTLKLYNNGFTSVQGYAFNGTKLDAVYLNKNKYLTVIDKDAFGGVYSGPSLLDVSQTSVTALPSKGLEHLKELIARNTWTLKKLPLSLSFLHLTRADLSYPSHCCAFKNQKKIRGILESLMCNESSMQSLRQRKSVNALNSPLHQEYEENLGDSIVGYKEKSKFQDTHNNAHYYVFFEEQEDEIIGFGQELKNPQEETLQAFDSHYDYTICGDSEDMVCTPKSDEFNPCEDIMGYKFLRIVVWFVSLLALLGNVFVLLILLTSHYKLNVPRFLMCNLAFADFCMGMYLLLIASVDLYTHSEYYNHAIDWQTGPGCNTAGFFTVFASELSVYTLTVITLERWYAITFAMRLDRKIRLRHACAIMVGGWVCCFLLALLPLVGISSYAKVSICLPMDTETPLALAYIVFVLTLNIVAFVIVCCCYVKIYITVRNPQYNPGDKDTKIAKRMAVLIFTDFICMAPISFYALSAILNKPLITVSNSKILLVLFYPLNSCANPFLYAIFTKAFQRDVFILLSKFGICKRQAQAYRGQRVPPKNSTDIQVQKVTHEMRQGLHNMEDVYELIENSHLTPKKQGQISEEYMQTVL
Sequence of Nuclear receptor subfamily 1 group I member 3 (Homo sapiens) (Q14994 whole entry, looked up): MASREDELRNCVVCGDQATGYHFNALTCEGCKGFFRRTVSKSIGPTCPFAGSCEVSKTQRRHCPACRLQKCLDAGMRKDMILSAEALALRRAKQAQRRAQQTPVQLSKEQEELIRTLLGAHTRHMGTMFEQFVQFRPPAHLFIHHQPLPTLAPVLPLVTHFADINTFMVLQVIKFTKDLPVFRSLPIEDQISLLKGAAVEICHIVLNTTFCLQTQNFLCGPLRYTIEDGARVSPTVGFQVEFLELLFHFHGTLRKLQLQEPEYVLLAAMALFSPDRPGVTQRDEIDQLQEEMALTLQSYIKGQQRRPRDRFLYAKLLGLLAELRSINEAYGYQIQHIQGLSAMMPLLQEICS
Sequence of Luciferin 4-monooxygenase (Photinus pyralis) (P08659 whole entry, looked up): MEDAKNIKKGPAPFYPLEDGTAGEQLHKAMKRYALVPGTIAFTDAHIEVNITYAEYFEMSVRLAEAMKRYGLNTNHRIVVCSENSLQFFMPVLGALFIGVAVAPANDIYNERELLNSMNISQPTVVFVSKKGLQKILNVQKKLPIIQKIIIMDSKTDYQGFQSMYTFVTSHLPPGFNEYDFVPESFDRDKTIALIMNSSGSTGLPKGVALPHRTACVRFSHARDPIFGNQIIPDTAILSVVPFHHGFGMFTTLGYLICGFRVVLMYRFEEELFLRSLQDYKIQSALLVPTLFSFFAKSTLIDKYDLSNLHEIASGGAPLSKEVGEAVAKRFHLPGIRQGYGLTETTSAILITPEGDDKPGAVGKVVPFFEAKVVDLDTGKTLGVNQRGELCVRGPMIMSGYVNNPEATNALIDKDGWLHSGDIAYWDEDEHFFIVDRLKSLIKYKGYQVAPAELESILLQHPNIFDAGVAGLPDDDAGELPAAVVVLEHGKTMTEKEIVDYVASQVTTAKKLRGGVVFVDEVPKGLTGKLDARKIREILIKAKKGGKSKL

In the case of `CCCCCCCCCCn1cc[n+](CCCCCCCCCC)c1C`, the Potency in [1] is 61.2 µM (active); in [2] it was 24.4 µM (active); in experiment [3], 27.3 µM (active); in [4], 30.7 µM (active); in experiment [5] it was 54.5 µM (active); in [6] it was 30.7 µM (active). Besides, the Potency in experiment [8] and in experiment [9] was 27.3 µM (active) each time. Also, the Potency result in experiment [7] and in experiment [10] was “inactive” in each case.
Turning to `Oc1ccc2c(c1)-c1ccccc1C2`, the Potency result in experiment [1], in [2], in experiment [3], in experiment [4], in experiment [5] and in experiment [6] was “inactive” throughout. Besides, the Potency entry in experiment [8], in experiment [10], in experiment [11] and in experiment [12] was “inactive” each time. Further, the Potency in [7] is 54.5 µM (active).
As to `CCCCCCCCCCCCCCCCCC[N+](C)(C)Cc1ccccc1`, the Potency in experiment [1] is 61.7 µM (active); in experiment [2], 24.6 µM (active); in [3], 49 µM (active); in experiment [4], 55 µM (active); in experiment [5], 55 µM (active); in experiment [8] it was 55 µM (active). For the same molecule, the Potency in experiment [9] is 30.9 µM (active); in experiment [11], 55 µM (active); in experiment [12], 24.8 µM (active). In addition, the Potency entry in experiment [7] and in experiment [10] was “inactive” throughout.
In the case of `Cc1ccc(O)c2ncccc12`, the Potency entry in [1], in experiment [2], in experiment [13], in experiment [7], in [11] and in experiment [12] was “inactive” throughout. Moreover, the Potency in [3] was 16.8 µM (active); in experiment [5] it was 11.9 µM (active); in experiment [8], 23.7 µM (active).
Regarding `CCCCCCCCCCCCc1ccc(O)cc1`, the Potency is 61.1 µM (active) in [1]; 48.6 µM (active) in experiment [2]; 54.5 µM (active) in [3]; 48.6 µM (active) in [8]; 27.3 µM (active) in experiment [11]; 24.5 µM (active) in [12]. The Potency entry in experiment [13] and in experiment [10] was “inactive” in each case.
Regarding `OCc1c[nH]c2ccccc12`, the Potency result in [1], in experiment [14], in experiment [15], in [17], in experiment [18] and in [4] was “inactive” in each case. The Potency result in experiment [5], in experiment [6], in experiment [8], in experiment [10] and in experiment [12] was “inactive” each time. Also, the result in experiment [16] and in [19] was inactive. Also, the Potency in experiment [7] is 30.6 µM (active).
As for `NC(=O)N1C(=O)C(C(=O)c2cc(Cl)cs2)c2cc(F)c(Cl)cc21` (stereo not given), the Potency result in [1], in [2], in experiment [6], in experiment [7], in experiment [10] and in experiment [11] was “inactive” each time. For the same molecule, the Potency in experiment [3] was 27.3 µM (active); in experiment [13], 71 µM (active); in [8] it was 30.6 µM (active); in experiment [9], 38.6 µM (active).
Regarding `Oc1cc2ccccc2c2ccccc12`, the Potency in [1] was 27.3 µM (active); in experiment [2], 13.7 µM (active); in experiment [13], 79.6 µM (active); in experiment [4], 17.2 µM (active); in experiment [5], 13.7 µM (active); in experiment [8] it was 7.7 µM (active). Moreover, in experiment [12], the Potency was 7.76 µM (active).
